Source: PubChem
A selection: hits, their analogues and other compounds. The true share with any hit is near 4.9%.
PP1 inh: PP1-alpha phosphatase inhibitors, primary screen, counter-screen for PP5 inhibitor project, biochemical, fluorescence, OMFP substrate, single point; Serine/threonine-protein phosphatase PP1-alpha catalytic subunit (Homo sapiens), P62136; purified PP1alpha; inhibition, % at 6.7 µM; 320,000 tested, 0.9% active;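 active means inhibition above the mean inhibition of all tested compounds plus 3 SD, computed separately for each screening campaign, cut at about 15% in these data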
PP5 primary: PP5 phosphatase inhibitors, primary screen, biochemical, fluorescence; Serine/threonine-protein phosphatase 5 (Homo sapiens), P53041; purified PP5c, OMFP substrate fluorescence; inhibition, % at 6.7 µM; 320,000 tested, 0.18% active;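 active means inhibition above the campaign's mean inhibition across all tested compounds plus 3 SD, cut at about 9.5% in these data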
Calb FLC: C. albicans growth inhibition with fluconazole, primary screen, CaCi-2 strain, Alamar Blue fluorescence. C. albicans CaCi-2 (fluconazole-resistant clinical isolate) + fluconazole, 48 h. growth inhibition, % (no concentration beside the values). 300,000 tested, 0.57% active. AID 1979, 2009;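 active means growth inhibition above about 58% in most replicates, limit read from the data, passing the limit was not always enough; inconclusive means exactly half the replicates above a set limit; inactive means most replicates below a set limit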;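 further: all wells also contain fluconazole at 8 µg/ml as a sub-toxic cotreatment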
Beta cell apopt: inhibitors of cytokine-induced beta cell apoptosis, primary screen, luminescence | INS-1E cytokine-induced death, ATP luminescence, 48 h; percent of positive-control rescue, neutral wells zero | protection from apoptosis, % (test concentration not listed) | 300,000 tested, 0.8% active;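 active means Every replicate reaches about 75%, or at least half do and their mean reaches it too, limit read from the data; inconclusive means At least half of replicates reach the limit but their mean does not; inactive means Under half of replicates reach the limit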;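 further: higher means more ATP so stronger rescue from cytokine killing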
CSC inhib: cancer stem cell viability inhibitors, primary screen, luminescence | inhibition, % at 7.5 µM | cancer stem cell-like cells viability | 300,000 tested, 1.1% active | AID 2717, 2010; in the data active means inhibition above about 75%; inconclusive means no clear call, values can overlap the other calls; tested in HMLE shEcad cells
Mdm2 MdmX PPI: inhibitors of human Mdm2-MdmX association, primary screen, cell-based, luminescence, split luciferase, SaOS-2, uHTS; Protein Mdm4 (Homo sapiens) + E3 ubiquitin-protein ligase Mdm2 (Homo sapiens), …; SaOS-2 split-luciferase Mdm2/MdmX complementation; inhibition, % at 8 µM; 330,000 tested, 3% active;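 active means inhibition of at least 50% at 8 µM in the primary screen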
Target sequence (O15151 whole entry, looked up): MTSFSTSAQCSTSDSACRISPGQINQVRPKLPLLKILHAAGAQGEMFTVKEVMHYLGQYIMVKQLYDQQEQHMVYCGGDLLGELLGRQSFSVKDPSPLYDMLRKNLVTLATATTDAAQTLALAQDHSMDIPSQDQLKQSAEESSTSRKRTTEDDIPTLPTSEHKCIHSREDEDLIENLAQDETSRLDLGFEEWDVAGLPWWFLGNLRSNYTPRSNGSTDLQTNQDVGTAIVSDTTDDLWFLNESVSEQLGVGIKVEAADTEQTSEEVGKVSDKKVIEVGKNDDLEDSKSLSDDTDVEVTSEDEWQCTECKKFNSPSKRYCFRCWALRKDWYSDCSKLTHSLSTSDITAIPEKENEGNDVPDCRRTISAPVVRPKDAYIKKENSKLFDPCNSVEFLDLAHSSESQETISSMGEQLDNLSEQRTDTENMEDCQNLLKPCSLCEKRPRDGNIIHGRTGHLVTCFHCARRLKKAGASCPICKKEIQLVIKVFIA
Target sequence (Q00987 whole entry, looked up): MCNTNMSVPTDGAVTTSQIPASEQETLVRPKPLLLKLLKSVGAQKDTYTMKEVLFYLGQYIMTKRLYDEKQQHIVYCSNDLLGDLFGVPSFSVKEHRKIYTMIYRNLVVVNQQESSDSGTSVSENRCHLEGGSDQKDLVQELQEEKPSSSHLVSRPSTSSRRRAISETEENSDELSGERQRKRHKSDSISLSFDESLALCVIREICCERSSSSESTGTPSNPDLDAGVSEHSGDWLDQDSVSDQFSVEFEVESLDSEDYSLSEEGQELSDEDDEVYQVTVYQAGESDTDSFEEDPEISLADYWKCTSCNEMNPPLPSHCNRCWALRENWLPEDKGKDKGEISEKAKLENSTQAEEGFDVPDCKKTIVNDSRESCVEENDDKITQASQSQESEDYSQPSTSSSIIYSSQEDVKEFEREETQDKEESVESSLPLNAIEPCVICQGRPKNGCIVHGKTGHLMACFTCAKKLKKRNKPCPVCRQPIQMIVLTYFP
Mdm2 MdmX conf: Mdm2-MdmX complex disruptors, retested hits, confirmation, luminescence, single concentration; Mdm2-MdmX binding, luminescent assay; inhibition, % at 8 µM; shares compounds with Mdm2 MdmX PPI; 10,000 tested, 55% active; in the data active means inhibition above about 40%
FLuc counter: full-length luciferase signal inhibition, confirmation, counter-screen for Mdm2/MdmX interaction inhibitor project, cell-based, single concentration, SaOS-2 | shares compounds with Mdm2 MdmX PPI | SaOS-2 full-length luciferase counterscreen, luminescence | inhibition, % at 8 µM | 6,200 tested, 77% active;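 active means mean inhibition at 8 µM reaching about 37%, which flags the compound as non-specific, limit read from the data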;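 further: p53-null SaOS-2 cells with luciferase driven by a doxycycline-inducible promoter; compound on cells about two nights before reading with doxycycline added after day one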
Each line names hits and unclear results; the compound was inactive in the other large screens (follow-up assays come after a bar, where shown).

O=C(/C=C/c1cccc([N+](=O)[O-])c1)c1ccco1	none
CCOC(=O)c1ccc(NC(=O)COc2ccccc2CNCCc2ccccc2)cc1	Mdm2 MdmX PPI 63 | Mdm2 MdmX conf inactive
Cc1ccc2cc(CN(CCCN(C)C)C(=S)NCc3ccccc3)c(=O)[nH]c2c1C	Mdm2 MdmX PPI 55 | Mdm2 MdmX conf inactive
Cc1c(CCC(=O)NC2CC2)c(=O)oc2c(C)c(O)ccc12	none
CNC[C@@H](Cc1ccccc1)NC[C@@H](CC1CCCCC1)NCCCc1ccccc1	Calb FLC 79.1, Beta cell apopt 109.9, CSC inhib 110.6, Mdm2 MdmX PPI 97.9 | Mdm2 MdmX conf 99.8 | FLuc counter 52.0
Cc1cccc(-c2nnn3c2nc(NCCc2ccc(S(N)(=O)=O)cc2)c2ccccc23)c1	Mdm2 MdmX PPI 67.4 | Mdm2 MdmX conf 50.2 | FLuc counter 73.7
CCN(Cc1ccccc1)C(=O)Cn1cc(S(=O)(=O)NC)c(S(=O)(=O)NC)c1	none
COc1ccc(C(=O)Nc2ccc(Oc3nc(C)nc4sc(-c5ccccc5)cc34)cc2)cc1OC	Mdm2 MdmX PPI 55.8 | Mdm2 MdmX conf inactive
CCOC(=O)c1sc(N)c(C(=O)OC)c1C	none
COc1ccc(-n2cc(C#N)c(=O)[nH]c2=O)cc1	none (no result: Beta cell apopt)
COc1ccc(OCc2cccc(C(=O)Nn3cc([N+](=O)[O-])cn3)c2)cc1	Calb FLC inconclusive, Mdm2 MdmX PPI 79 | Mdm2 MdmX conf 71 | FLuc counter inactive
COc1cccc(NC(=O)C(C)Sc2nnc(C3CC3)n2C2CC2)c1 (stereo not drawn)	none (no result: Calb FLC, Beta cell apopt, CSC inhib)
CC(=O)N1CCN(c2ccc(NC(=O)c3ccc([N+](=O)[O-])o3)cc2Cl)CC1	Mdm2 MdmX PPI 69 | Mdm2 MdmX conf 68 | FLuc counter inactive
O=C(Nc1ccc(S(=O)(=O)N2CCOCC2)cc1)c1ccc([N+](=O)[O-])o1	CSC inhib inconclusive
CC[C@H](CO)Nc1nc(Nc2cccc(Cl)c2)c2ncn(C(C)C)c2n1	CSC inhib 82, Mdm2 MdmX PPI 90 | Mdm2 MdmX conf 71 | FLuc counter 40
CCCCN(CCCC)c1nc(-c2ccncc2)nc2ccccc12	CSC inhib 101.1, Mdm2 MdmX PPI 55.7 (no result: Beta cell apopt) | Mdm2 MdmX conf inactive
C=CCNC(=O)C1CC(=O)N(c2ccc(OCC(=O)Nc3ccc(Cl)c(C(F)(F)F)c3)cc2)C1 (stereo not drawn)	Mdm2 MdmX PPI 78 (no result: Beta cell apopt) | Mdm2 MdmX conf inactive
Cc1cc(C)n2nc(SCC(=O)c3c(N)n(CC(C)C)c(=O)n(C)c3=O)nc2n1	none
CN1CN=C(NS(=O)(=O)c2ccc([N+](=O)[O-])cc2)NC1	none
CN(C)CCCN(C(=O)c1cc(Cl)sc1Cl)c1nc2cc3c(cc2s1)OCO3	Mdm2 MdmX PPI 53.9 | Mdm2 MdmX conf inactive
CC(C)[C@]1(c2ccc(Cl)cc2)ON(c2ccccc2C(F)(F)F)C1=O	Mdm2 MdmX PPI 68 (no result: Calb FLC) | Mdm2 MdmX conf inactive | FLuc counter 56
Cc1cccc(NC(=S)NNC(=O)c2ccccc2Br)c1	none
Cc1ccc(Cc2nnc3n(-c4ccccc4)nc(C(=O)c4ccccc4)n3c2=O)cc1	Mdm2 MdmX PPI 53 (no result: Beta cell apopt) | Mdm2 MdmX conf 58 | FLuc counter 53
COc1ccc(N2C(=O)N3[C@H](c4cccc(C)c4)[C@@H]4C(=O)N(Cc5ccccc5)C(=O)[C@@H]4[C@]3(Cc3ccccc3)C2=O)cc1	Mdm2 MdmX PPI 70 | Mdm2 MdmX conf 80 | FLuc counter inactive
CSc1nc(O)c(C(c2ccc(OC(C)C)cc2)c2c(O)nc(SC)[nH]c2=O)c(=O)[nH]1	none (no result: Beta cell apopt, CSC inhib)
Cn1c(=O)oc2cc(S(=O)(=O)N3CCC(C(=O)NCc4ccccc4Cl)CC3)ccc21	Mdm2 MdmX PPI 51 | Mdm2 MdmX conf inactive
CC1=C(C(=O)OCc2ccc3c(c2)OCO3)C(c2cccc([N+](=O)[O-])c2)NC(=O)N1 (stereo not drawn)	none | Mdm2 MdmX conf 70.0 | FLuc counter 45.3
Cc1cc(C)n2nc(CNS(=O)(=O)c3ccc(F)c(C)c3)nc2n1	none
Cc1cnc(C)c(N2CCN(Cc3nc(-c4ccccc4)no3)CC2)n1	none
COc1ccc(Cl)cc1S(=O)(=O)N1CCC(C(=O)NCCC2=CCCCC2)CC1	none
CCn1c(SCC(=O)Nc2cc3oc4ccccc4c3cc2OC)nnc1-c1cccs1	Mdm2 MdmX PPI 51 | Mdm2 MdmX conf inactive
COc1cc(-c2c(C#N)c(N)nc3c2CCCC3)ccc1O	none
Cc1c(C(=O)NCc2ccc3c(c2)cc(C)n3C)cccc1[N+](=O)[O-]	none (no result: CSC inhib)
CN(C)/C=C/C(=O)c1ncc(C(F)(F)F)cc1Cl	none
COc1ccc(-c2csc3nc(-c4ccccc4OC)oc(=O)c23)cc1	Mdm2 MdmX PPI 59 (no result: Calb FLC) | Mdm2 MdmX conf inactive
CCN1CCN(c2cc(C)c3cc(NC(=O)c4ccc(C)c(C)c4)ccc3n2)CC1	Mdm2 MdmX PPI 67 | Mdm2 MdmX conf inactive
CC(C)Cc1ccc(CN2CCCC(NC(=O)c3cnc4ccccn4c3=O)C2)cc1 (stereo not drawn)	Mdm2 MdmX PPI 60.0 | Mdm2 MdmX conf inactive
CCOc1ccc(NC(=O)Nc2ccc3c(c2)N(C)C(=O)CS3)cc1	none (no result: Beta cell apopt)
COCCN(C(=O)COC(=O)C(c1ccccc1)c1ccccc1)c1c(N)n(Cc2ccccc2)c(=O)[nH]c1=O	none
C#CCOCCOCCOCCNc1nc(N2CCN(C(=O)CCCCCCCCCCNC(=O)[C@H]([C@@H](C)CC)n3cc(CCCCCN)nn3)CC2)nc(N2CCN(C(=O)CCCCCCCCCCNC(=O)[C@@H]([C@H](C)CC)n3cc(CCCCCN)nn3)CC2)n1	PP1 inh 64, Beta cell apopt 115, CSC inhib 167, Mdm2 MdmX PPI 100 (no result: Calb FLC) | Mdm2 MdmX conf 63 | FLuc counter inactive
O=C(Nc1nc2ccccc2s1)C1CCN(S(=O)(=O)c2cc([N+](=O)[O-])ccc2Cl)CC1	Beta cell apopt 81, CSC inhib inconclusive, Mdm2 MdmX PPI 96 | Mdm2 MdmX conf 87 | FLuc counter 38
COc1ccc(CC(=O)OCC(=O)Nc2cccc(C(C)=O)c2)cc1OC	none (no result: PP1 inh, PP5 primary, Calb FLC, Beta cell apopt, CSC inhib)
COc1ccc2c(c1)O[C@H](c1ccc3c(c1)OCO3)[C@@H](O)C2=O	Mdm2 MdmX PPI 50 | Mdm2 MdmX conf inactive
Cc1ccc2nc(N(CCCN(C)C)C(=O)c3ccc(Br)s3)sc2c1	none
CC(NS(=O)(=O)c1ccc2c(c1)C(C)(C)C(=O)N2C)c1ccccc1 (stereo not drawn)	none (no result: CSC inhib)
